# Screens from PubChem BioAssay.
# Rows were chosen to be rich in hits. Some 1.5% of all compounds tested hit in one or more screens of this group.
# STK33 kinase inh: inhibitors of human STK33 kinase; Q9BYT3; purified STK33, MBP phosphorylation, ADP-Glo luminescence; inhibition, % at 10 µM; 320,000 compounds, 0.073% hits; AID 2661;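 active = inhibition at or above 25%, using the most active replicate where run in duplicate; inactive = inhibition below 25%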
# Target sequence (Q9BYT3 whole entry, looked up): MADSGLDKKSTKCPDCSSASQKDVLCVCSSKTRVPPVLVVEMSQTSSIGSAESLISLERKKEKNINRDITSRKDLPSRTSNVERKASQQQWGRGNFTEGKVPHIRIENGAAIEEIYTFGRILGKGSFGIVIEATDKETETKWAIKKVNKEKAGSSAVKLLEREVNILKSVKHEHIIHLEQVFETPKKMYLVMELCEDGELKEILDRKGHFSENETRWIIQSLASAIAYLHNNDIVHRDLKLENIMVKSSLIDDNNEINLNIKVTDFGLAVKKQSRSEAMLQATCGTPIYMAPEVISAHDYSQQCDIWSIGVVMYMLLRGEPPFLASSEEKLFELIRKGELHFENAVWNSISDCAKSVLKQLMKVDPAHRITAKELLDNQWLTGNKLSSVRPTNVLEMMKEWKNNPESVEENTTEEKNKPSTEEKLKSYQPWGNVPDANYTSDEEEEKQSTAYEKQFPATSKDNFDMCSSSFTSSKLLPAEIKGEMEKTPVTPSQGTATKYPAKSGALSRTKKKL
# PP1 counter: PP1-alpha (human) inhibition in PP5 counter-screen | 320,000 compounds, 0.9% hits | inhibition, % at 6.7 µM | AID 2235 | purified PP1alpha, OMFP fluorescence | P62136;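 active = inhibition above the mean inhibition of all tested compounds plus 3 SD, computed separately for each screening campaign, cut at about 15% in these data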
# HIF act: HIF pathway transcriptional activation | U2OS HRE-luciferase reporter, luminescence; normalized: DMSO 0%, desferrioxamine 100% | AID 1910 | activation, % at 7.5 µM (by protocol) | 300,000 compounds, 0.32% hits;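 active = mean activation of at least 10% of the iron chelator positive control signal, with at least half of replicates also reaching 10%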
# PP5 inh: blocks human protein phosphatase 5 activity; P53041; purified PP5c, OMFP substrate fluorescence; inhibition, % at 6.7 µM; 320,000 compounds, 0.18% hits;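 active = inhibition above the campaign's mean inhibition across all tested compounds plus 3 SD, cut at about 9.5% in these data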
# DYRK1A inh: blocks rat Dyrk1A kinase activity. inhibition, % at 12.5 µM. 310,000 compounds, 0.43% hits. Q63470. ADP-Glo luminescence, NFATc1 peptide. AID 504441; in the data active = inhibition above about 50%
# Numbers stand for hits; 0 = inactive; - = no result shown; ! = not confirmed by another sample.
SMILES,STK33 kinase inh,PP1 counter,HIF act,PP5 inh,DYRK1A inh
Cn1nccc1C(=O)N/N=C/c1c(O)ccc2ccccc12,0,0,101,0,0
Cc1ccc(CNCC(=O)Nc2ccc(C)cc2Br)cc1,0,0,0,0,0
CCOC(=O)N1CCN(CCC(=O)Nc2cccc(Br)c2)CC1,0,18!,0,0,0
Nc1c(C(=O)c2ccc(Cl)cc2)sc2c1c(=O)[nH]c(=O)n2-c1ccccc1,0,16,0,0,0
COc1cccc(C(=O)Nc2ccc(NC(=O)Cc3ccccc3)cc2)c1,0,17,0,0,0
COc1cc(OC)c(OC)cc1/C=C/C(=O)OCC(=O)Nc1c(C)n(C)n(-c2ccccc2)c1=O,-,-,-,-,0
CCOc1ccc(N2CC(C(=O)Nc3cccc(S(=O)(=O)NC4=NCCC4)c3)CC2=O)cc1 (stereo not drawn),0,0,0,0,0
CCCC(C)c1nnc(NC(=O)COc2ccc3c(c2)OCO3)s1 (stereo not drawn),0,16,0,0,0
O=C(COc1ccc(Cl)cc1Cl)N/N=C/CCc1ccccc1,0,0,10.5,0,0
CC(C)(C)NC(=O)CN(c1cccc([N+](=O)[O-])c1)S(=O)(=O)c1ccccc1,0,0,0,0,0
CCCCn1c(N)c(N(CC(C)C)C(=O)CSc2nnc(-c3ccc(Cl)cc3)o2)c(=O)[nH]c1=O,0,0,0,0,0
O=C(CSCc1cccc(F)c1)N1CCN(c2ccccc2)CC1,0,0,0,0,0
O=C(CSCC(=O)Nc1ccccc1)N/N=C/c1c(O)ccc2ccccc12,0,0,71,0,0
NC(=O)CC(NC(=O)c1ccc(Br)cc1)c1ccc(N2CCCCCCC2)c([N+](=O)[O-])c1 (stereo not drawn),0,0,0,0,0
CCOC(=O)c1nc(-c2ccccc2)sc1C(C)=O,0,0,0,0,0
CC1CC(=O)Nc2cc([N+](=O)[O-])ccc2N1 (stereo not drawn),0,0,0,0,0
S=c1nc(-c2csc3c2CCCC3)[nH][nH]1,0,0,0,0,0
CSc1ccccc1NC(=O)Cn1nc([N+](=O)[O-])cc1C,0,0,0,0,0
O=C(Cn1cnc2ccccc2c1=O)Nc1nc2ccccc2s1,0,0,0,0,0
Cc1nc2ccccc2n1CC(=O)NN,0,0,0,0,0
C/C(=N\OCc1nc2ccccc2c(=O)n1/N=C/c1cc(C)cc([N+](=O)[O-])c1O)c1ccccc1,0,0,9.6,0,0
O=C(N/N=C\c1c(O)ccc2ccccc12)c1cncc(Br)c1,0,0,26,0,0
O=C(CN(C(=O)CCC(=O)Nc1nccs1)c1ccc(F)cc1)NCC1CCCO1 (stereo not drawn),0,0,0,0,0
CC(CN1CCCCC1)OC(=O)COc1ccc(Br)cc1 (stereo not drawn),0,0,0,0,0
Cc1ccc2c(cnn2C(=O)CCC(=O)N2CCCCC2)c1,0,0,0,0,0
SMILES,STK33 kinase inh,PP1 counter,HIF act,PP5 inh,DYRK1A inh
O=C(NCc1ccc(C(F)(F)F)cc1)C12CN(Cc3ccccc3)CC1C(c1cccc([N+](=O)[O-])c1)=NO2 (stereo not drawn),0,0,0,0,0
O=C(CCNC(=O)c1ccccc1Cl)Nc1cccc(S(=O)(=O)N2CCOCC2)c1,0,0,-,0,-
C=C(C)C(=O)Nc1ccc2c(c1)OCCOCCOCCO2,0,17,0,0,-
C#CCOCCOCCOCCNc1nc(N2CCN(C(=O)CCCCCCCCCCNC(=O)[C@@H](CCC(=O)O)n3cc(CCCCCN)nn3)CC2)nc(N2CCN(C(=O)CCCCCCCCCCNC(=O)[C@H](CO)n3cc(CCCCCN)nn3)CC2)n1,0,15.3,-,0,0
CC(=O)NS(=O)(=O)c1ccc(NC(=O)CSc2ccc(C)cc2)cc1,0,0,0,0,0
CCCC1=NN2C(=N)/C(=C\c3ccc(SCc4ccco4)o3)C(=O)N=C2S1,0,43,0,0,0
O=C(NCCc1nc2ccccc2[nH]1)c1ccc(Br)o1,0,0,0,0,0
Cc1cc(C)c(S(=O)(=O)/N=C2\C=C(NS(=O)(=O)c3ccccc3)C(=O)c3ccccc32)c(C)c1,0,0,0,0,0
O=C(CCC1CCCC1)Nc1cc(C(F)(F)F)ccc1N1CCOCC1,0,17,0,0,0
CN(C)CCNC(=O)c1c(CSc2ccccc2)noc1C(=O)NCc1ccccc1,0,0,0,0,0
O=C(N/N=C\c1c(O)ccc2ccccc12)c1ccc(O)cc1,0,0,34,0,0
COc1cccc(NC(=O)CCc2nnc3ccc(NCc4ccco4)nn23)c1,0,0,0,0,0
CCn1cc(/C=C/C(=O)c2ccc(O)cc2)c(C)n1,44,0,0,0,0
Cc1occc1C(=O)N/N=C/c1c(O)ccc2ccccc12,0,0,91,0,0
O=C(OC1CCCCC1=O)c1ccc(F)c(S(=O)(=O)N2CCOCC2)c1 (stereo not drawn),0,0,0,0,0
CCc1cc([N+](=O)[O-])cc(CC)c1N,0,0,0,0,70
CSc1nc2cc(C)nn2c(-c2ccccc2Cl)c1C#N,0,0,0,0,-
Cc1ccc(Cn2nnc3c(=O)[nH]c(C4CCN(S(=O)(=O)c5ccc(S(=O)(=O)NC6CC6)cc5)CC4)nc32)cc1,0,16.8,0,0,0
O=C(CCCC(=O)Nc1cccc(Br)c1)N/N=C/c1cc([N+](=O)[O-])ccc1O,0,16,0,0,0
O=C(N/N=C/c1ccncc1)c1ccc(NC(=O)c2ccc(Cl)cc2)cc1,0,30,0,0,0
C[C@H](NC(=O)c1nc[nH]c1C(=O)N[C@@H](CCCCN)C(=O)OC(C)(C)C)C(=O)OC(C)(C)C,0,0,0,0,0
Fc1ccc(-[n+]2nc(Nc3ccccc3)sc2-c2cccc(Cl)c2Cl)cc1,0,17,0,0,0
C/C=C/Cn1c(SCc2ccc(Cl)cc2)nc2c1c(=O)[nH]c(=O)n2C,29,0,0,0,0
Cn1cc(CN2CCC(C(=O)Nc3cccc(-c4cscn4)c3)CC2)cn1,0,0,73,0,0
CCOC(=O)c1c(N)sc2c1CCC1C(=O)N(C3CCCCC3)C(=O)C21 (stereo not drawn),0,15,0,0,0
SMILES,STK33 kinase inh,PP1 counter,HIF act,PP5 inh,DYRK1A inh
COc1ccc([N+](=O)[O-])cc1NC(=O)CCS(=O)(=O)c1ccc(Br)cc1,0,17,0,0,0
Cc1cc2[nH]c(=O)c(=O)[nH]c2cc1S(=O)(=O)NC1CCCCC1C (stereo not drawn),0,0,0,0,57
O=[N+]([O-])c1cc(Cl)c2cccnc2c1O,0,0,0,0,0
Cc1ccc(Cl)cc1N1CCN(CC(O)COCc2ccco2)CC1 (stereo not drawn),0,0,194,0,0
CCn1cc(CN2CCC(C(=O)Nc3cccc(-c4cscn4)c3)CC2)cn1,0,0,0,0,0
CCOc1ccccc1CN1CCNC(=O)C1CC(=O)NCc1nccn1CC (stereo not drawn),0,0,0,0,0
NC(=O)CC(NC(=O)c1ccccc1)c1ccc(N2CCC(Cc3ccccc3)CC2)c([N+](=O)[O-])c1 (stereo not drawn),0,17,0,0,0
